A short description of test [1]: stimulators of insulin release from INS-1E, primary screen, cell-based, 5 mM glucose, NPC library (AID 1117329). The conditions noted are these: rat INS-1E insulin secretion, at 10 µM, stronger effect = higher value.
The nature of test [2]: growth inhibition of GSK3B-pretreated HCT116 cells – cell-based, CellTiter-Glo, 0.2 to 20 µM (AID 1117336;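 active = compounds lowering colon cancer cell viability after pretreatment blocking the GSK3B kinase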). The following applies: HCT116 viability after GSK3B inhibitor, at 20 µM, stronger effect = higher value. (In general: ATP-based viability assays read luminescence as a measure of living cells.)
Test [3] is described as follows: inhibition of endothelial tube formation, primary screen, imaging, VEGF stimulated, CD31 staining, tube area, NPC library (AID 1117340;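 active = compound that reduces growth-factor-driven endothelial tube area in a mixed cell culture, no cutoff stated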). The following applies: VEGF-stimulated ADSC/ECFC co-culture, at 10 µM, stronger effect = higher value.
Test [4] can be described thus: glucagon-like peptide 1 release enhancers, primary assay, NCI-H716 cell line, NPC library (AID 1117341;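 active = compound raises GLP1 secretion from the human gut endocrine cells, with no numeric limit stated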). The conditions noted are these: NCI-H716 cells, at 10 µM, stronger effect = higher value.
Test [5] in a line: HCT116 colon cancer cell growth inhibition, primary screen, CellTiter-Glo luminescence, NPC library (AID 1117342;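 active = compounds that lower survival of HCT116 colon cancer cells in the luminescence readout, no numeric limit stated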). The following applies: at 20 µM (top of the series).
A short description of test [6]: CellTiter-Glo luminescent readout of SW480 viability loss, NPC library primary (AID 1117343;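 active = compounds that lower viability of the colon cancer cells in the luminescence readout, with no numeric limit stated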). The conditions noted are these: CellTiter-Glo luminescence; at 20 µM (top of the series).
Test [7] is described as follows: decreased DLD-1 cellular survival, CellTiter-Glo luminescent readout, NPC compound collection, primary HTS (AID 1117346;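 active = compounds that lower survival of DLD-1 colon cancer cells in the luminescence readout, no cutoff given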). The conditions noted are these: DLD-1 viability, CellTiter-Glo luminescence; at 20 µM (top of the series).
Test [8] addresses 6-phosphogluconate dehydrogenase, decarboxylating (Homo sapiens) (UniProt P52209). Kind of test: 6PGD enzyme inhibitors, primary screen, biochemical, human, recombinant enzyme, NADPH absorbance (AID 1159550;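 active = at least 20% inhibition of 6-phosphogluconate dehydrogenase activity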). The following applies: recombinant 6PGD, NADPH absorbance 341 nm; at 10 µM; stronger effect = higher value.
A short description of test [9]: differential killing of epithelial or mesenchymal cells, primary screen, imaging, PC-3E GFP, TEM4-18 mCherry, co-culture (AID 1345086;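 active = compounds killing one labelled cell type while sparing the other, by normalised counts and ratio limits, not self-fluorescent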;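 as to all read-outs here: cells exposed to compound for 72 h before imaging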;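 as to red/green cell ratio (normalised): normalised mesenchymal count divided by normalised epithelial count so high means epithelial killing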). The conditions noted are these: imaging cell counts, at 1 µM; for red/green cell ratio (normalised): actives lie on both sides, counts scaled to control wells, 1 = unselective.
Test [10] relates to Aerobactin synthetase IucA (Klebsiella pneumoniae). The test can be described thus: IucA aerobactin synthetase inhibitors, biochemical, Tocris library, absorbance (AID 1345561; call rule not given here;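 also: 100% = enzyme without compound and 0% = no enzyme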). The following applies: purified IucA enzyme assay, absorbance (OD) read-out; stronger effect = lower value;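 tested at 8 µM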.
Test [11] can be described thus: growth inhibition of DIPG glioma cells, dose response, cell-based, SU-DIPG-XVII, MIPE5.0, CellTiter-Glo, qHTS (AID 1347060; cut-off not given, nearly all actives have AC50 up to about 26 µM). The following applies: SU-DIPG-XVII viability, CellTiter-Glo ATP luminescence.
Test [12] is described as follows: growth inhibition of DIPG glioma cells, dose response, cell-based, SU-DIPG-XIII, MIPE4.0, CellTiter-Glo, qHTS (AID 1347061; cut-off not given, nearly all actives have AC50 up to about 37 µM;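 also: cells exposed to compound for 48 hours before readout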). The following applies: SU-DIPG-XIII viability, CellTiter-Glo ATP luminescence.
Test [13] is described as follows: growth inhibition of DIPG glioma cells, dose response, cell-based, JHH-DIPG-1, MIPE4.0, CellTiter-Glo, qHTS (AID 1347062; cut-off not given, nearly all actives have AC50 up to about 27 µM). The conditions noted are these: JHH-DIPG-1 viability, CellTiter-Glo ATP luminescence.
Test [14] is described as follows: growth inhibition of DIPG glioma cells, dose response, cell-based, SU-DIPG-IV, MIPE4.0, CellTiter-Glo, qHTS (AID 1347063; cut-off not given, nearly all actives have AC50 up to about 30 µM;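 also: compound exposure lasted 48 hours before the viability readout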). The following applies: SU-DIPG-IV viability, CellTiter-Glo ATP luminescence.
Test [15] in a line: growth inhibition of DIPG glioma cells, dose response, cell-based, SU-DIPG-XIII, MIPE5.0, CellTiter-Glo, qHTS (AID 1347064; cut-off not given, nearly all actives have AC50 up to about 23 µM). The conditions noted are these: SU-DIPG-XIII viability, CellTiter-Glo ATP luminescence.
The mark [16] stands for this setting: measured here: epithelial PC-3E GFP cell survival.
Setting [17] is: measured here: mesenchymal TEM4-18 mCherry cell survival.

Structures are written as SMILES. Inconclusive results are not listed. Calls of active or inactive are those of the source.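 The calls were made as follows, unless noted: active = compound raises insulin release from rat beta cells at 5 mM glucose, no numeric limit stated; inactive = the rest.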

Sequence of 6-phosphogluconate dehydrogenase, decarboxylating (Homo sapiens) (P52209 whole entry, looked up): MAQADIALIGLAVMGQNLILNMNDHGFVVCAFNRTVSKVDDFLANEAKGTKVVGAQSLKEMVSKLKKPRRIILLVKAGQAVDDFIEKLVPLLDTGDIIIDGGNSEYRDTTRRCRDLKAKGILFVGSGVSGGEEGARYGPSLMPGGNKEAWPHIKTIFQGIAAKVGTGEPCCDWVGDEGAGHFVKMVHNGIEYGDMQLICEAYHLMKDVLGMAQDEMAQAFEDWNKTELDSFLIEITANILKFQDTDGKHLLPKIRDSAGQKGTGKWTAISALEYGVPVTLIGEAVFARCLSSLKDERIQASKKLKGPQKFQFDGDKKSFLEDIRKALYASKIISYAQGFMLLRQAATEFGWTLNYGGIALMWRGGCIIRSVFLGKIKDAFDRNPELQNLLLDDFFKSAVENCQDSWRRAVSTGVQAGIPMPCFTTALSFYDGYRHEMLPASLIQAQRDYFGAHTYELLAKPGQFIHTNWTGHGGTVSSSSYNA

On to `NC(Cc1ccc(Cl)cc1)C(=O)O` (stereo not drawn), for which the insulin secretion stimulation in test [1] is -1.3% (inactive). In [2], the viability decrease was -0.7% (inactive). Besides, the tube area decrease in test [3] was -8.9% (inactive). In [4], the GLP1 secretion stimulation was 0.5% (inactive). Moreover, the inhibition of viability in test [5] is -7.8% (inactive). Also, the results for the viability decrease (inhibition) in test [6] and in test [7] were 13.2% (inactive) and -6.55% (inactive), respectively. In addition, the inhibition in test [8] is 5.29% (inactive). Moreover, in [9], the red/green cell ratio (normalised) is 1.13 (inactive). Besides, the normalised cell number in [9] (setting [16]) was found to be 0.99; in test [9] (setting [17]) it was 1.12.
As for `CC1=NN(c2ccccc2)C(=O)C1`, the insulin secretion stimulation in test [1] was -2.2% (inactive). Moreover, the viability decrease in test [2] was 10.2% (inactive). Further, the tube area decrease in test [3] is 6.7% (inactive). Besides, the GLP1 secretion stimulation in test [4] is 3.5% (inactive). Besides, the inhibition of viability in [5] is 2.1% (inactive). In addition, the viability decrease (inhibition) was 33.2% (inactive) in test [6] and 12.2% (inactive) in test [7]. For the same compound, the inhibition in test [8] is 13.6% (inactive). Also, in test [9], the red/green cell ratio (normalised) was 0.88 (inactive). Further, the normalised cell number was 1.15 in test [9] (setting [16]) and 1.01 in test [9] (setting [17]). For the same compound, in test [10], the remaining activity was 85.6% (inactive). Also, the call in [11], in test [12], in test [13], in [14] and in test [15] was inactive.
Take `CCCOc1ccccc1-c1nc2n[nH]nc2c(=O)[nH]1`: in test [1], the insulin secretion stimulation is -0.8% (inactive). In [2], the viability decrease was -203% (inactive). Besides, the tube area decrease in [3] is -11.3% (inactive). The GLP1 secretion stimulation in [4] is 1.4% (inactive). Moreover, the inhibition of viability in [5] was 17.5% (inactive). The viability decrease (inhibition) in test [6] is 9.4% (inactive); in [7] it was 1% (inactive). Further, the inhibition in test [8] is -4.08% (inactive). Besides, the red/green cell ratio (normalised) in test [9] was 0.95 (inactive). The normalised cell number in test [9] (setting [16]) was 1.02; in test [9] (setting [17]), 0.97. For the same compound, in test [10], the remaining activity was 122% (inactive).
For the compound `Cc1scc2c1N(C(=O)CN1CCN(C)CC1)c1ccccc1NC2=O`, the insulin secretion stimulation in test [1] is 4% (inactive). For the same compound, the viability decrease in test [2] was -15.9% (inactive). Besides, the tube area decrease in [3] is -6.3% (inactive). In test [4], the GLP1 secretion stimulation was -2.6% (inactive). Further, the inhibition of viability in test [5] was -4.6% (inactive). Moreover, the viability decrease (inhibition) is 2% (inactive) in test [6] and 1.4% (active) in test [7]. For the same compound, in test [8], the inhibition is 10.3% (inactive). The red/green cell ratio (normalised) in [9] was 1.05 (inactive). The normalised cell number in [9] (setting [16]) is 0.88; in test [9] (setting [17]) it was 0.92. The remaining activity in test [10] is 94.5% (inactive).
Turning to `CC(C)(Oc1ccc(Cl)cc1)C(=O)O`, the insulin secretion stimulation in test [1] was -2.3% (inactive). Further, the viability decrease in test [2] is -12.6% (inactive). Moreover, in test [3], the tube area decrease is -2.8% (inactive). Besides, the GLP1 secretion stimulation in [4] was 4.6% (inactive). The inhibition of viability in test [5] was 13.2% (inactive). Moreover, the viability decrease (inhibition) in test [6] was 12.2% (inactive); in test [7], -5.25% (inactive). Moreover, the inhibition in test [8] is -17.2% (inactive). The red/green cell ratio (normalised) in test [9] is 0.77 (inactive). In addition, the normalised cell number in test [9] (setting [16]) was found to be 1.11; in test [9] (setting [17]) it was 0.86. The remaining activity in test [10] was 92.9% (inactive).
Consider `CC(=O)Nc1ccc(O)cc1`, for which the insulin secretion stimulation in test [1] was -0.1% (inactive). Besides, in test [2], the viability decrease is 9.25% (inactive). The tube area decrease in [3] was -15.2% (inactive). Further, in [4], the GLP1 secretion stimulation was 1.9% (inactive). For the same compound, in test [5], the inhibition of viability was 1.2% (inactive). The figures for the viability decrease (inhibition) in test [6] and in [7] were 34.3% (inactive) and 3.3% (inactive), respectively. The inhibition in [8] was 13.8% (inactive). Also, the red/green cell ratio (normalised) in test [9] is 1.05 (inactive). Besides, the values for the normalised cell number in test [9] (setting [16]) and in test [9] (setting [17]) were 1.11 and 1.16, respectively. Moreover, the remaining activity in test [10] was 121% (inactive). The outcome in test [12] and in test [13] was inactive.

The inhibition is the change of the read-out against control, counted positive when it falls. What is called remaining activity is the signal under treatment as a percentage of the control signal.
